TRb SRC2 PPI: TRbeta-SRC2 interaction inhibition; P10828; TRbeta-SRC2 peptide binding, fluorescence polarization; receptor liganded with 1 µM T3; Potency, µM (series often up to 106 µM), actives largely listed as inhibitors; hit rate 0.065% among 280,000; AID 1469; also: nearly all actives have a fitted effect of over 50% in size
Target sequence (P10828 whole entry, looked up): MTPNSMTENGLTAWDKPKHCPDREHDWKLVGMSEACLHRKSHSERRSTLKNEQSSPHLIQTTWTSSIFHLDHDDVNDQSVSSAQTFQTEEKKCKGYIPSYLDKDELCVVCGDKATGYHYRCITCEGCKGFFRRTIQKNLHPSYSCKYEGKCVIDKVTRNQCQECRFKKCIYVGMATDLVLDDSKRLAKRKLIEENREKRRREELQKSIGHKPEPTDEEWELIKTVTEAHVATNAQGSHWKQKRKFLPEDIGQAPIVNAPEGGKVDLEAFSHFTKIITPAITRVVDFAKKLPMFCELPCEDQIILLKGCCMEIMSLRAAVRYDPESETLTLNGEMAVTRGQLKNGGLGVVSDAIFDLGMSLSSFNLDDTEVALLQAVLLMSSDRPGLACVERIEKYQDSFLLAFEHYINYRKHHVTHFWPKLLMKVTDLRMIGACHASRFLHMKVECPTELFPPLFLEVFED
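Fluorescence polarization of 20 nM Texas Red SRC2 peptide with 0.6 uM human TRb ligand-binding domain, in Tris buffer with 1uM T3 and 5% DMSO. Incubated 5 hr ambient; normalized to unbound and bound controls.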
Tau fluor counter: counter-screen for tau fibril formation inhibitors. tau K18 P301L Alexa594 fluorescence, heparin fibrillization. Potency, µM (series often up to 57.7 µM). hit rate 0.93% among 280,000; also: nearly all actives have a fitted effect of over 55% in size
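Human K18 P301L tau (15 uM unlabeled plus 0.24 uM Alexa 594-labeled, final) in 100 mM sodium acetate pH 7 was mixed with compound and 20 uM heparin and incubated 6 hr at 37 C.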
Tau fibril FP: inhibitors of human tau fibril formation | P10636 | K18 P301L tau heparin fibrillization, Alexa594 FP, 6 h | Potency, µM (titrated, usually from 57.7 µM), hits mostly inhibitors | hit rate 0.39% among 280,000 | AID 1468; also: nearly all actives have a fitted effect of over 55% in size
Target sequence (P10636 561-689 P618L limits assumed): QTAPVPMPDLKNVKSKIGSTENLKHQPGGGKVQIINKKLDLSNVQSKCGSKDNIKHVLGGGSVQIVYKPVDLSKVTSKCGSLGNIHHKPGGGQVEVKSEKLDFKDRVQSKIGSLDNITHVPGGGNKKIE
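Read-out: fluorescence polarization of Alexa 594-labeled tau (0.24 uM), 555 nm excitation, 632 nm emission. Mixtures held 15 uM unlabeled K18 P301L, compound and 20 uM heparin, pH 7 acetate buffer, incubated 6 hr at 37 C.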
Tau ThT inhib: inhibitors of human tau fibril formation, thioflavin T binding. Potency, µM (series often up to 57.4 µM), usual class: inhibitors. hit rate 2.1% among 270,000. P10636. recombinant tau K18 P301L (four-repeat tau fragment), heparin-induced fibrillization, ThT fluorescence; also: nearly all actives have a fitted effect of over 55% in size
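K18 P301L tau (15 uM + 0.24 uM Alexa 594-tagged), heparin 20 uM, NaOAc pH 7, 6 h 37 C; ThT 30 uM, 1 h RT, ex 450/em 510 nm.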
TexasRed fluor: alters Texas Red total fluorescence, flagging assay interference | Potency, µM (top dose mostly 106 µM) | hit rate 0.29% among 280,000 | AID 1479 | TRb/SRC2 Texas Red total fluorescence interference; active = well fitted curve in either direction with a large enough effect; inconclusive = small, poorly fitted or top-dose-only effect
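Human TRβ ligand-binding domain (0.6 uM) and Texas Red SRC2 peptide (20 nM) in Tris buffer with 1 uM T3 and 5% DMSO were incubated with pinned compound for 5 hr at ambient temperature. Total fluorescence was computed as S + 2P (555/632 nm).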
Of the large screens only hits and unclear results are named; the others gave an inactive call; [ ] = remark or other dose. Rows were chosen to be rich in hits. Some 3% of all compounds tested hit in one or more screens of this group. Unless noted, calls follow the shape of the dose curve; as a rule, active = well fitted curve in the direction sought with a large enough effect; inconclusive = small, poorly fitted or top-dose-only effect, or another doubt; inactive = no such curve, though single readings can be large; an effect the other way counts as inactive or inconclusive.

Cc1cc(O)c(-c2cc(O)c(C)cc2O)cc1O	Tau fluor counter inconclusive, Tau fibril FP 14µM, Tau ThT inhib 7.9µM
CO[C@H]1COC(=O)[C@H](C)COC(=O)C/C=C\[C@@H](C)[C@H](OC)COC(=O)C/C=C\[C@@H]1C	none
CC[C@@H](C)[C@@H](CO[C@@H](Cc1ccccc1)C(=O)N[C@@H](CCS(C)(=O)=O)C(=O)OC(C)C)NC[C@@H](N)CS	Tau fibril FP inconclusive, Tau ThT inhib 35µM
COc1ccc(-c2[nH]c(-c3cc(OC)c4c(c3)OCO4)nc2-c2ccccc2)cc1	Tau fluor counter 13µM[quencher], Tau fibril FP inconclusive, Tau ThT inhib inconclusive
COc1cccc(C(=O)Nc2ccc3nc(N4CCOCC4)cc(C)c3c2)c1	Tau fluor counter inconclusive, Tau ThT inhib 5µM
COC(=O)C1(C)C=C(Nc2ccc(OC)cc2)C(=O)N1c1ccc(OC)cc1 (configuration not stated)	none
Cc1nc2c(C)cccc2cc1C(=O)N/N=C/c1ccc(N(C)C)cc1	Tau fluor counter inconclusive, Tau ThT inhib 10µM
COc1ccc(/C=N/NC(=O)c2nn(-c3ccc(C)c(C)c3)c(=O)c3ccccc23)cc1	none
C[C@H]1[C@H]2CC[C@H]3C4CC=C5C[C@@H](N(C)C)CC[C@]5(C)C4CC[C@]23CN1C (some centres not stated)	none
O=[N+]([O-])/C(C(Cl)=C(Cl)Cl)=C(/Sc1ccccc1)N1CCCCC1	Tau fibril FP inconclusive, Tau ThT inhib 22.4µM
O=C(OCn1ncc(Cl)c(Cl)c1=O)c1ccc(F)cc1	Tau fibril FP inconclusive, Tau ThT inhib inconclusive
CC12C=C(/C=C/c3ccc(Br)cc3)C(C)(C1)[C@H](c1ccc(Br)cc1)CC2=O (some centres not stated)	none
O=C1C(=Cc2cccs2)C(=O)c2ccccc21	none
O=C(NC1(O)C(=O)c2ccccc2C1=O)c1ccccc1	Tau fibril FP inconclusive, Tau ThT inhib 2.8µM
CC(C)=CCC/C(C)=C/CO/N=C1/[C@H]2O[C@@H]2[C@@H](O)[C@H]2[C@H]1CCn1c(=O)n(C)c(=O)n12	TexasRed fluor inconclusive
COc1ccc(-c2ccc3c(N)c(C(=O)c4ccc(OC)c(OC)c4)sc3n2)cc1	Tau fluor counter inconclusive, Tau ThT inhib inconclusive
CC1=CC(c2ccccc2)n2nc(NS(=O)(=O)c3ccc(C)cc3)nc2N1 (configuration not stated)	Tau fluor counter inconclusive, Tau fibril FP inconclusive, Tau ThT inhib 11.2µM
O=c1cc(-c2ccccc2O)oc2cc(O)ccc12	none
Cc1ccc(Nc2n[nH]c(C)c2[N+](=O)[O-])cc1	Tau ThT inhib inconclusive
COc1ccc2c(c1)c(/C=N/Nc1nc3ccccc3[nH]1)c(C)n2C	Tau fluor counter 28µM[quencher], Tau fibril FP inconclusive, Tau ThT inhib 22µM
CCC1=C/C(=C/N(C)c2ccccc2)C(=O)S1	Tau fluor counter inconclusive, Tau fibril FP inconclusive, Tau ThT inhib 25.1µM
Cc1cc(=O)n(CC(=O)NC(C)c2ccccc2)c2c1c(C)nn2-c1cccc(F)c1 (configuration not stated)	TexasRed fluor 251µM[quencher]
O=C(O)C1OC(O)C(O)C(O)C1O (configuration not stated)	none
Cc1ccc(-n2nc(C)c3c(C(=O)NCCc4ccccc4)cc(C)nc32)cc1	none
COc1ccc(-c2cc(C(F)(F)F)n3nc(C(=O)Nc4cc(C(F)(F)F)ccc4Cl)cc3n2)cc1OC	none
Oc1c(/C=N/c2ncn[nH]2)ccc2ccccc12	Tau fibril FP inconclusive, Tau ThT inhib 28.2µM
CCOc1ccc(NC(=O)/C(C#N)=C\c2ccc(-c3ccc(Cl)cc3)o2)cc1	Tau ThT inhib 1.4µM, TexasRed fluor inconclusive
COc1cc(/C=N/N2C(=O)CSC2=S)ccc1O	Tau ThT inhib 14µM
CC(C)(C)c1ccc(OC2C(O)COC2/C=C/C#Cc2ccccc2)cc1 (configuration not stated)	none
CC(=O)c1ccc2c(c1)N(C)c1ccccc1S2	Tau fluor counter inconclusive, Tau ThT inhib 10µM
CCOc1ccc(NCc2cccn2-c2nnc(N3CCC(C(=O)NCCc4ccc(OC)c(OC)c4)CC3)s2)cc1	Tau fluor counter inconclusive, Tau ThT inhib inconclusive, TexasRed fluor 35µM[quencher]
O=C1/C(=C\c2ccc3c(c2)OCO3)CCC/C1=C/c1ccc2c(c1)OCO2	Tau ThT inhib 4.5µM
COc1cc(/C=N\Nc2nc3ccccc3[nH]2)cc(OC)c1OC	Tau ThT inhib inconclusive
Cc1[nH]nc(-c2ccc(OCc3cnn(-c4ccccc4)c3)cc2O)c1Oc1ccc(F)cc1	Tau fluor counter inconclusive, Tau fibril FP inconclusive
COc1ccc(-c2csc(Nc3ccc(S(=O)(=O)Nc4cc(C)on4)cc3)n2)cc1C	Tau fluor counter inconclusive, Tau ThT inhib 13µM
C(=N\Nc1ccc2ccccc2n1)/c1ccc2c(c1)OCCO2	Tau fluor counter inconclusive, Tau ThT inhib inconclusive
COc1ccc(CC(=O)NCC(c2ccc(N(C)C)cc2)N2CCOCC2)cc1 (configuration not stated)	Tau ThT inhib inconclusive
COc1cc(-c2nnc(SCC(=O)N3CCCc4ccccc43)o2)cc(OC)c1OC	Tau fibril FP inconclusive, Tau ThT inhib inconclusive
COc1ccc(OC)c(OC)c1	none (no result: Tau fluor counter, Tau fibril FP, Tau ThT inhib)
Oc1ccc(N=Nc2n[nH]c(-c3ccccc3)n2)cc1	Tau ThT inhib 2.5µM
CO[C@@H]1/C=C\CC(=O)N2CCC[C@@H]2C(=O)OC[C@H](C)C(=O)OC[C@H]1C	none
O=C1C(=O)c2ccc(-c3ccccc3)cc2-c2ccccc21	TRb SRC2 PPI inconclusive, Tau fibril FP inconclusive, Tau ThT inhib 1.26µM
COc1ccccc1-c1cc(=O)c2cc(O)ccc2o1	none
COc1cc2cccc(OC)c(=O)c2c(O)c1OC	Tau ThT inhib inconclusive
CCCNC(=O)OC[C@@H]1O[C@H](CCO/N=C(\C)CCC(=O)OC[C@@H]2O[C@H](C#Cc3ccccc3)C=C[C@@H]2Oc2ccc(C)cc2)C=C[C@@H]1Oc1ccc(OC)cc1	none
Cc1cc(/C=C(/C#N)c2nc3ccccc3[nH]2)c(C)n1-c1cccc([N+](=O)[O-])c1	Tau fluor counter inconclusive, Tau ThT inhib inconclusive
Cc1ccc(C2CC(=O)N3CN(Cc4ccco4)CSC3=C2C#N)cc1 (configuration not stated)	Tau fibril FP inconclusive, Tau ThT inhib 25.1µM
CC(C)c1ccc(N2C(=O)/C(=C/N(C)C)SC2=S)cc1	TRb SRC2 PPI inconclusive, Tau fluor counter inconclusive, Tau fibril FP inconclusive, TexasRed fluor 28µM[fluorescent] (no result: Tau ThT inhib)
N.N.O=C(O)C1(C(=O)O)CCC1.[Pt]	Tau fibril FP 2.82µM, Tau ThT inhib 3.16µM
O=c1cc(-c2cccc(O)c2O)oc2ccccc12	Tau fluor counter inconclusive, Tau ThT inhib 13µM
CCS(=O)(=O)c1nc(S(=O)(=O)c2ccc(C)cc2)c(NCC(C)C)s1	none
